RORgamma inh = ROR gamma (mouse) transcription inhibition; AID 2551; 310,000 compounds, 5.4% hits; Drosophila S2 Gal4-RORgamma UAS-luciferase reporter, 20 h; Potency, µM (highest dose often 53.6 µM), for inactives: at the top dose activity change, negative = inhibition, usual class: inhibitors; P51450; further: nearly all actives have a fitted effect of over 60% in size
Target sequence (P51450 whole entry, looked up, the tested form may be a part): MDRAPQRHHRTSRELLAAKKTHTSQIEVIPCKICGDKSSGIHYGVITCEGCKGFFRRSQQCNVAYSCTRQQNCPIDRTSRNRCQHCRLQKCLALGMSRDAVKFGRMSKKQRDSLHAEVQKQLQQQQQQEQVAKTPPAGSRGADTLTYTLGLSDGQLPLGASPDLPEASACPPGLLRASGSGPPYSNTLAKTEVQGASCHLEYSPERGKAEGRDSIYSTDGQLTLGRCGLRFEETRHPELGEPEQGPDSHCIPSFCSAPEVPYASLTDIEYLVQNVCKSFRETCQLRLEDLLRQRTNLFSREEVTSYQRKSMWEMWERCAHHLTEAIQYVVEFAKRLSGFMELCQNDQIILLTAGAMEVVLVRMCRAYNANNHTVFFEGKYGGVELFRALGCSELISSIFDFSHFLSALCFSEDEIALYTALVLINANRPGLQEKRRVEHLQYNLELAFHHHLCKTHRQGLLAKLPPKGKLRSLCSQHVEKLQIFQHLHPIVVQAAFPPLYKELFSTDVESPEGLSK
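Drosophila Schneider cells stably carrying a metallothionein-driven Gal4 DBD–ROR gamma fusion and a UAS-Photinus luciferase reporter were exposed to compound for 1 hr, then induced with copper sulfate (700 uM final) for 20 hr at ambient temperature before luminescence reading.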
PLK1 PBD block = blocks phosphopeptide binding to human PLK1 polo-box domain; Plk1 PBD binding of FITC phosphopeptide, fluorescence polarization; Potency, µM, without a hit: max response, negative = inhibition, most hits filed as inhibitors; 360,000 compounds, 2.8% hits; AID 720504; further: series mostly up to about 57 µM; nearly all actives have a fitted effect of over 65% in size
ALDH1A1 inh = blocks purified human ALDH1A1 activity | AID 1030 | Potency, µM (highest dose often 75.3 µM), inactives show at the highest dose activity, negative = inhibition, most hits filed as inhibitors | P00352 | Purified ALDH1A1, NADH fluorescence, propionaldehyde substrate | 220,000 compounds, 7.3% hits; active means well fitted inhibition curve with a large enough effect, not every such curve was filed as active; inconclusive means small, poorly fitted or top-dose-only effect, or another doubt; inactive means no such curve, though single readings can be large or run the other way;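 further: plate controls were no enzyme wells and a reference inhibitor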
Sfp inh = blocks B. subtilis Sfp PPTase activity; Biochemical Sfp PPTase activity, qHTS; Q9F4F7; Potency, µM, for inactives: largest response in the series, negative = inhibition, actives largely listed as inhibitors; 310,000 compounds, 3.5% hits; AID 1490;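 further: the enzyme is Sfp with the accession as filed and its product quenches rhodamine fluorescence; 0% = enzyme reaction without inhibitor and -100% = no enzyme wells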
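Step 1, compound plus 15 nM Sfp-PPTase, 15 min, room temperature. Step 2, add rhodamine-CoA (5 uM) and BHQ-2-YbbR (12.5 uM). Step 3, read 525/598 nm fluorescence at 0 and 30 min.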
VP16 counter = Gal4-VP16 reporter inhibition counter-screen; AID 2546; Potency, µM (series often up to 53.6 µM), without a hit: at the highest dose activity, negative = inhibition, most hits filed as inhibitors; 310,000 compounds, 3.5% hits; Drosophila S2 Gal4-VP16 UAS-luciferase, luminescence, 20 h;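 further: Gal4-VP16 expression switched on by copper sulfate through the metallothionein promoter; nearly all actives have a fitted effect of over 50% in size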
Numbers without * were called inactive; u = inconclusive; x = no result given; [ ] = remark or other dose. Shown are actives, neighbours in structure and some others; about 12% of the full set was active somewhere. Unless noted, the call rests on the fitted dose curve; in most records, active means well fitted curve in the direction sought with a large enough effect; inconclusive means small, poorly fitted or top-dose-only effect, or another doubt; inactive means no such curve, though single readings can be large; an effect the other way counts as inactive or inconclusive. Unless noted, on the % scale 0 is the no-effect control and ±100 the full control effect; potency means the concentration at half of the fitted maximal effect.

SMILES	RORgamma inh	PLK1 PBD block	ALDH1A1 inh	Sfp inh	VP16 counter
CCc1cc2c(SCC(=O)N(C)C3CCS(=O)(=O)C3)ncnc2s1 (stereo not drawn)	-0.9%	u	x	13.6%	-2.4%
Cc1cc(N/C=C/C(=O)c2cccs2)ccc1F	-1.2%	-5.0%	u	-4.4%	-0.2%
COC(=O)Cc1ccc(NC(=S)NCc2ccc(OC)cc2)cc1	u	-12.6%	u	15.9%	0.6%
COc1cc2nc(CN(CCC(C)C)Cc3nc4cc(OC)c(OC)cc4c(=O)[nH]3)[nH]c(=O)c2cc1OC	0.794µM*	-9.4%	6.3%	6.9%	6.31µM*
COC(=O)Cc1cc(=O)[nH]c(Nc2nc3ccccc3o2)n1	-27.1%	-4.6%	6.4%	1.7%	u
O=C(CSc1nnc2scc(-c3ccccc3)n12)Nc1ccc2c(c1)OCCO2	u	3.2%	15.8µM*	-8.7%	13.3%
CSCCC(c1nc2ccccc2[nH]1)n1c(-c2ccc3ncccc3c2)nc2ccccc21 (stereo not drawn)	x	-2.2%	x	x	x
CN(/N=C/c1cc(Cl)cc(Cl)c1O)c1c(Cl)cccc1[N+](=O)[O-]	-11.7%	-13.5%	4.1%	6.5%	11.0%
COc1cc(/C=N/N2CCN(C3c4ccccc4-c4ccccc43)CC2)cc(OC)c1O	u	3.6%	-4.5%	39.8µM*	u
CCOC(=O)Cn1cc(C#N)c2ccccc21	23.3%	-13.1%	-4.8%	8.5%	3.4%
Cc1ccc(N(CC(=O)N2CCCCCC2)S(C)(=O)=O)c(C)c1	x	-11.3%	x	x	x
Cc1cccc(NC(=S)NC(=O)c2oc3ccccc3c2C)n1	8.91µM*	1.0%	x	9.3%	16.7%
Cc1cc(NC(=O)CSc2nnc(-c3ccco3)o2)no1	-7.8%	1.9%	3.6%	-23.1%	0.1%
CC(/C=N/n1c(COc2ccccc2)n[nH]c1=S)=C\c1ccccc1	2.51µM*	u	u	-29.4%	u
CO[C@H]1CN(C)C(=O)c2ccc(NS(=O)(=O)c3ccccc3F)cc2OC[C@H](C)NC[C@@H]1C	x	-17.9%	x	x	x
CCOC(=O)c1[nH]c(C)c(/C(O)=C2\C(=O)C(=O)N(CCCN3CCOCC3)C2c2cccnc2)c1C (stereo not drawn)	34.3%	-9.1%	u	5.3%	-5.8%
Cc1cccc(/C=N/n2c(-c3cc(-c4ccccc4)n[nH]3)n[nH]c2=S)c1	7.94µM*	-24.7%	-6.5%	u	u
O=C(Nc1nnc(-c2ccncc2)o1)c1ccc2ccccc2c1	1.12µM*	-9.4%	x	18.1%	0.562µM*
O=C(Nn1cc(C(=O)Nc2ccc(F)cc2F)c2ccccc2c1=O)c1cnccn1	11.2µM*	-1.5%	-5.2%	-5.1%	u
O=C1CN(c2ccccc2)C(=S)N1C(=O)c1ccccc1	u	26.7µM*	x	50.1µM*	u
CSc1cccc(NC(C)=O)c1	25.9%	-7.6%	9.2%	1.0%	-19.7%
S=C(NCC1CCCO1)Nc1ccc(Nc2ccccc2)cc1 (stereo not drawn)	u	u	u	18.0%	u
COC(=O)c1[nH]c(C)c(/C(O)=C2\C(=O)C(=O)N(CCCN3CCOCC3)C2c2ccccn2)c1C (stereo not drawn)	-37.6%	-16.0%	10µM*	50.1µM*	-1.8%
CC[N+](C)(C)CC/C=C1/c2ccccc2Sc2ccc(Cl)cc21	8.6%	-12.2%	x	-15.0%	-2.4%
O=S(=O)(c1ccc(Cl)cc1)N1CCCCCC1	-20.1%	5.3%	x	4.5%	-0.7%
SMILES	RORgamma inh	PLK1 PBD block	ALDH1A1 inh	Sfp inh	VP16 counter
COc1ccc(/C(C)=N/Nc2nncc3ccccc23)cc1	u	1.5%	x	-0.9%	-10.5%
C=CCn1c(SCC(=O)NCC2CCCO2)nc2scc(-c3ccco3)c2c1=O (stereo not drawn)	-20.8%	-10.5%	25.1µM*	-97.3%	5.4%
O=c1[nH]c2cc3c(cc2cc1CN(Cc1cccnc1)Cc1nnnn1Cc1ccco1)OCCO3	18.6%	-21.5%	u	15.8µM*	6.1%
O=C(/C=C/c1cc(Br)ccc1O)c1ccco1	u	26.7µM*	x	u	u
Clc1ccc(C2CC(c3ccco3)n3ncnc3N2)cc1Cl (stereo not drawn)	-29.9%	-7.0%	31.6µM*	5.5%	1.1%
CCCN1CCN(CC(=O)NCC(=O)Nc2cccc(C)c2C)CC1	x	-14.0%	x	x	x
O=[N+]([O-])/C(=C\Nc1ccccc1)S(=O)(=O)c1ccccc1	-39.9%	-23.3%	-7.0%	-15.4%	6.6%
CCCN1C(=O)C(O)(C2COC(C)(C)CC2=O)c2ccccc21 (stereo not drawn)	-23.6%	u	0.355µM*	11.2%	-5.4%

Assay outcomes deposited in PubChem by National Center for Advancing Translational Sciences (NCATS).
